Records with an inconclusive call do not appear. The source made the active and inactive calls. Calls follow the shape of the dose curve; as a rule, active = well fitted curve in the direction sought with a large enough effect; inconclusive = small, poorly fitted or top-dose-only effect, or another doubt; inactive = no such curve, though single readings can be large; an effect the other way counts as inactive or inconclusive. Where a SMILES comes first, the peptide text is derived from it.
How the values were obtained:
[1] = system: CRL-7250; assay: Cytotoxic Profiling of Annotated Libraries Using Quantitative High-Throughput Screening (AID 1296008); conditions: Five cell lines viability, CellTiter-Glo ATP luminescence, 48-72 h; max response: active compounds read low; also: nearly all actives have a fitted effect of over 60% in size; as to max response: % is scaled to controls: 0 for no effect and ±100 for the full control effect
Method in brief: (§1)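 Compounds were pin-transferred onto cells and incubated 48 or 72 hr at 37 degree Celsius, 95% humidity. CellTiter-Glo was added, plates sat 10 min at room temperature, then ATP-coupled luminescence was imaged as the viability read-out.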

[2] = system: HEK293; assay: as above; conditions: Five cell lines viability, CellTiter-Glo ATP luminescence, 48-72 h; max response: active compounds read low
Method in brief: as §1

[3] = system: HaCat; assay: as above; conditions: Five cell lines viability, CellTiter-Glo ATP luminescence, 48-72 h; max response: active compounds read low
Method in brief: as §1

[4] = system: KB-3-1; assay: as above; conditions: Five cell lines viability, CellTiter-Glo ATP luminescence, 48-72 h; max response: active compounds read low
Method in brief: as §1

[5] = system: NIH3T3; assay: as above; conditions: Five cell lines viability, CellTiter-Glo ATP luminescence, 48-72 h; max response: active compounds read low
Method in brief: as §1

[6] = system: HACAT; assay: qHTS assay to identify novel small-molecules to repurpose for Merkel cell carcinoma treatment (AID 1296009); conditions: MCC and control cell lines, CellTiter-Glo viability, 72 h; at 44.8 µM (top of the series) unless noted; also: nearly all actives have a fitted effect of over 60% in size
Method in brief: (§2)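 Viability readout: ATP luminescence (CellTiter-Glo) after 72 hr drug exposure at 37 degree celsius. Dose-response format was 8 points for NPC and 11 points for MIPE; data normalized to in-plate controls.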

[7] = system: HEK293T; assay: as above; conditions: MCC and control cell lines, CellTiter-Glo viability, 72 h; series mostly up to 44.8 µM
Method in brief: as §2

[8] = system: NIH3T3; assay: as above; conditions: MCC and control cell lines, CellTiter-Glo viability, 72 h; at 44.8 µM (top of the series) unless noted
Method in brief: as §2

[9] = system: C33A; assay: Primary qHTS to identify gynecologic anti-cancer compounds using libraries of approved drugs and bioactive compounds (AID 1345084); conditions: Gynecologic cancer cell panel viability, ATPlite luminescence, 48 h; series mostly up to 57.5 µM; also: % is scaled to controls: 0 for no effect and ±100 for the full control effect; nearly all actives have a fitted effect of over 55% in size
Method in brief: (§3)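 Luminescence from the ATPlite ATP-monitoring reagent indicates viable cell number; lower signal means cytotoxicity. Cells received compound 16 h after seeding and were exposed for 48 h across five concentrations.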

[10] = system: CAOV3; assay: as above; conditions: Gynecologic cancer cell panel viability, ATPlite luminescence, 48 h; series mostly up to 57.5 µM
Method in brief: as §3

[11] = system: CASKI; assay: as above; conditions: Gynecologic cancer cell panel viability, ATPlite luminescence, 48 h; series mostly up to 57.5 µM
Method in brief: as §3

[12] = system: Es-2; assay: as above; conditions: Gynecologic cancer cell panel viability, ATPlite luminescence, 48 h; series mostly up to 57.5 µM
Method in brief: as §3

[13] = system: HeLa; assay: as above; conditions: Gynecologic cancer cell panel viability, ATPlite luminescence, 48 h; series mostly up to 57.5 µM
Method in brief: as §3

O=C1Nc2ccc(O)cc2O[C@H]1O[C@@H]1O[C@H](CO)[C@@H](O)[C@H](O)[C@H]1O
inactive: max response [1] -3.66% | outcome [2] | outcome [3] | outcome [4] | outcome [5] | outcome [6] | Potency [7] | outcome [8] | Potency [9] | Potency [10] | Potency [11] | Potency [12] | Potency [13]

CC(NCc1ccc(OCc2cccc(F)c2)cc1)C(N)=O (stereo not drawn)
inactive: outcome [1] | outcome [2] | outcome [3] | max response [4] 9.7% | outcome [5] | outcome [6] | Potency [7] | outcome [8] | Potency [9] | Potency [10] | Potency [11] | Potency [12] | Potency [13]

C[C@@H](O)[C@H](N)C(=O)N1CCC[C@H]1C(=O)N1CCC[C@H]1C(=O)N[C@H](C(N)=O)[C@@H](C)O (H-TPPT-NH2)
inactive: outcome [1] | outcome [2] | outcome [3] | outcome [4] | outcome [5] | outcome [6] inactive [at 9.27 µM] | outcome [7] inactive [at 9.27 µM] | outcome [8] inactive [at 9.27 µM] | activity change, negative = cytotoxicity [9] 10.5% [at 11.6 µM] | activity change, negative = cytotoxicity [10] 3.79% [at 11.6 µM] | activity change, negative = cytotoxicity [11] 7.08% [at 11.6 µM] | activity change, negative = cytotoxicity [12] -3.74% [at 11.6 µM] | activity change, negative = cytotoxicity [13] 8.64% [at 11.6 µM]

CC(=O)[C@@H]1CC[C@]2(C(=O)O)CC[C@]3(C)C(CCC4[C@@]5(C)CC[C@H](O)C(C)(C)C5CC[C@]43C)C12 (stereo partly drawn)
inactive: outcome [1] | outcome [2] | outcome [3] | outcome [4] | outcome [5] | outcome [6] inactive [at 17.4 µM] | Potency [7] | outcome [8] inactive [at 17.4 µM] | Potency [9] | Potency [10] | Potency [11] | Potency [12] | Potency [13]

COc1cc2c(cc1OC)CN(C(=O)[C@@H](NCc1ccncc1)C(C)(C)C)CC2
inactive: outcome [1] | outcome [2] | outcome [3] | max response [4] 5.18% | outcome [5] | outcome [6] | Potency [7] | outcome [8] | Potency [9] | Potency [10] | Potency [11] | Potency [12] | Potency [13]

CCC(C)(O)C(O)C(=O)OCc1ccc(O[C@@H]2O[C@H](CO)[C@@H](O)[C@H](O)[C@H]2O)c(OC)c1 (stereo partly drawn)
inactive: max response [1] 0.769% | outcome [2] | outcome [3] | max response [4] 4.31% | outcome [5] | outcome [6] inactive [at 17.4 µM] | Potency [7] | outcome [8] inactive [at 17.4 µM] | Potency [9] | Potency [10] | Potency [11] | Potency [12] | Potency [13]

CC12CC34C=CC(=O)C(C)(CCC(=O)O)C3C(CC1C4)O2 (stereo not drawn)
inactive: outcome [1] | outcome [2] | outcome [3] | max response [4] 5.48% | outcome [5] | outcome [6] | Potency [7] | outcome [8] | Potency [9] | Potency [10] | Potency [11] | Potency [12] | Potency [13]

C=C(C(=O)O)[C@@H]1CC=C2CCC[C@H](C)[C@@]2(C)C1
inactive: max response [1] -11.2% | outcome [2] | outcome [3] | max response [4] 4.53% | outcome [5] | outcome [6] | Potency [7] | outcome [8] | Potency [9] | Potency [10] | Potency [11] | Potency [12] | Potency [13]

CC1=C2C3OC(=O)C(C)C3(O)CCC2(C)CCC1=O (stereo not drawn)
inactive: max response [1] -29.1% | outcome [2] | outcome [3] | outcome [4] | outcome [5] | outcome [6] | Potency [7] | outcome [8] | Potency [9] | Potency [10] | Potency [11] | Potency [12] | Potency [13]

C[C@@H]1CC[C@]2(C(=O)O[C@@H]3O[C@H](CO)[C@@H](O)[C@H](O)[C@H]3O)CC[C@]3(C)C(=CCC4[C@@]5(C)C[C@@H](O)[C@H](O)C(C)(C)C5CC[C@]43C)C2[C@]1(C)O (stereo partly drawn)
inactive: outcome [1] | outcome [2] | outcome [3] | max response [4] 0.448% | outcome [5] | outcome [6] inactive [at 17.4 µM] | Potency [7] | outcome [8] inactive [at 17.4 µM] | Potency [9] | Potency [10] | Potency [11] | Potency [12] | Potency [13]

CNC(=O)O[C@H]1COc2ccc(N3CCN(C4COC4)CC3)cc2[C@@H]1NC(=O)c1ccc(F)cc1
inactive: max response [1] -2.36% | outcome [2] | outcome [3] | outcome [4] | outcome [5] | outcome [6] | Potency [7] | outcome [8] | Potency [9] | Potency [10] | Potency [11] | Potency [12] | Potency [13]

C[C@H]1C[C@H]2[C@@H]3CCC4=CC(=O)C=C[C@]4(C)[C@@]3(F)[C@@H](O)C[C@]2(C)[C@@]1(O)C(=O)COP(=O)(O)O
inactive: max response [1] 2.73% | outcome [2] | outcome [3] | outcome [4] | outcome [5] | outcome [6] | Potency [7] | outcome [8] | Potency [9] | Potency [10] | Potency [11] | Potency [12] | Potency [13]

C=C1CC[C@H]2[C@@](C)(CCC(O)[C@@]2(C)CO)[C@@H]1C/C=C(/C(=O)O)C(O)CO (stereo partly drawn)
inactive: outcome [1] | outcome [2] | outcome [3] | max response [4] 7.71% | outcome [5] | outcome [6] | Potency [7] | outcome [8] | Potency [9] | Potency [10] | Potency [12] | Potency [13]

Reference: PubChem BioAssay (NCATS)
